Laboratory results reported in the supplement of paper PMC10849652.
Targets with a hit are over-represented here; the source holds about 8,800 in all. About 0.5% of all pairs of compound and target were hits. Values without a mark were called inactive.

compound: Cc1ccc(-n2nc(C(C)(C)C)cc2NC(=O)Nc2ccc(OCCN3CCOCC3)c3ccccc23)cc1 [doramapimod]; assay: log2 fold change, soluble protein after heating vs DMSO (PISA); higher = thermal stabilisation; K562 lysate, 10 uM; active = over 0.2 and 3.5 SD of the protein, either way, in both replicates (recomputed)
Summary of the method: (§1)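 A 30 min treatment with 10 μM compound was applied to crude K562 extract at 1 mg/mL protein in PBS pH 7.4 with 1 mM MgCl2. Heating for 3 min spanned 48°C-58°C, after which aliquots were pooled, adjusted to 0.5% NP-40 at 4°C and spun at 21,000xg for 90 min. TMTpro 16plex LC-MS/MS of the supernatant, with channel sums equalised, gave values recorded as log-two fold change in thermal stability against solvent controls, from duplicates.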

Chain of UniProt Q03164 (Q03164 whole entry, looked up): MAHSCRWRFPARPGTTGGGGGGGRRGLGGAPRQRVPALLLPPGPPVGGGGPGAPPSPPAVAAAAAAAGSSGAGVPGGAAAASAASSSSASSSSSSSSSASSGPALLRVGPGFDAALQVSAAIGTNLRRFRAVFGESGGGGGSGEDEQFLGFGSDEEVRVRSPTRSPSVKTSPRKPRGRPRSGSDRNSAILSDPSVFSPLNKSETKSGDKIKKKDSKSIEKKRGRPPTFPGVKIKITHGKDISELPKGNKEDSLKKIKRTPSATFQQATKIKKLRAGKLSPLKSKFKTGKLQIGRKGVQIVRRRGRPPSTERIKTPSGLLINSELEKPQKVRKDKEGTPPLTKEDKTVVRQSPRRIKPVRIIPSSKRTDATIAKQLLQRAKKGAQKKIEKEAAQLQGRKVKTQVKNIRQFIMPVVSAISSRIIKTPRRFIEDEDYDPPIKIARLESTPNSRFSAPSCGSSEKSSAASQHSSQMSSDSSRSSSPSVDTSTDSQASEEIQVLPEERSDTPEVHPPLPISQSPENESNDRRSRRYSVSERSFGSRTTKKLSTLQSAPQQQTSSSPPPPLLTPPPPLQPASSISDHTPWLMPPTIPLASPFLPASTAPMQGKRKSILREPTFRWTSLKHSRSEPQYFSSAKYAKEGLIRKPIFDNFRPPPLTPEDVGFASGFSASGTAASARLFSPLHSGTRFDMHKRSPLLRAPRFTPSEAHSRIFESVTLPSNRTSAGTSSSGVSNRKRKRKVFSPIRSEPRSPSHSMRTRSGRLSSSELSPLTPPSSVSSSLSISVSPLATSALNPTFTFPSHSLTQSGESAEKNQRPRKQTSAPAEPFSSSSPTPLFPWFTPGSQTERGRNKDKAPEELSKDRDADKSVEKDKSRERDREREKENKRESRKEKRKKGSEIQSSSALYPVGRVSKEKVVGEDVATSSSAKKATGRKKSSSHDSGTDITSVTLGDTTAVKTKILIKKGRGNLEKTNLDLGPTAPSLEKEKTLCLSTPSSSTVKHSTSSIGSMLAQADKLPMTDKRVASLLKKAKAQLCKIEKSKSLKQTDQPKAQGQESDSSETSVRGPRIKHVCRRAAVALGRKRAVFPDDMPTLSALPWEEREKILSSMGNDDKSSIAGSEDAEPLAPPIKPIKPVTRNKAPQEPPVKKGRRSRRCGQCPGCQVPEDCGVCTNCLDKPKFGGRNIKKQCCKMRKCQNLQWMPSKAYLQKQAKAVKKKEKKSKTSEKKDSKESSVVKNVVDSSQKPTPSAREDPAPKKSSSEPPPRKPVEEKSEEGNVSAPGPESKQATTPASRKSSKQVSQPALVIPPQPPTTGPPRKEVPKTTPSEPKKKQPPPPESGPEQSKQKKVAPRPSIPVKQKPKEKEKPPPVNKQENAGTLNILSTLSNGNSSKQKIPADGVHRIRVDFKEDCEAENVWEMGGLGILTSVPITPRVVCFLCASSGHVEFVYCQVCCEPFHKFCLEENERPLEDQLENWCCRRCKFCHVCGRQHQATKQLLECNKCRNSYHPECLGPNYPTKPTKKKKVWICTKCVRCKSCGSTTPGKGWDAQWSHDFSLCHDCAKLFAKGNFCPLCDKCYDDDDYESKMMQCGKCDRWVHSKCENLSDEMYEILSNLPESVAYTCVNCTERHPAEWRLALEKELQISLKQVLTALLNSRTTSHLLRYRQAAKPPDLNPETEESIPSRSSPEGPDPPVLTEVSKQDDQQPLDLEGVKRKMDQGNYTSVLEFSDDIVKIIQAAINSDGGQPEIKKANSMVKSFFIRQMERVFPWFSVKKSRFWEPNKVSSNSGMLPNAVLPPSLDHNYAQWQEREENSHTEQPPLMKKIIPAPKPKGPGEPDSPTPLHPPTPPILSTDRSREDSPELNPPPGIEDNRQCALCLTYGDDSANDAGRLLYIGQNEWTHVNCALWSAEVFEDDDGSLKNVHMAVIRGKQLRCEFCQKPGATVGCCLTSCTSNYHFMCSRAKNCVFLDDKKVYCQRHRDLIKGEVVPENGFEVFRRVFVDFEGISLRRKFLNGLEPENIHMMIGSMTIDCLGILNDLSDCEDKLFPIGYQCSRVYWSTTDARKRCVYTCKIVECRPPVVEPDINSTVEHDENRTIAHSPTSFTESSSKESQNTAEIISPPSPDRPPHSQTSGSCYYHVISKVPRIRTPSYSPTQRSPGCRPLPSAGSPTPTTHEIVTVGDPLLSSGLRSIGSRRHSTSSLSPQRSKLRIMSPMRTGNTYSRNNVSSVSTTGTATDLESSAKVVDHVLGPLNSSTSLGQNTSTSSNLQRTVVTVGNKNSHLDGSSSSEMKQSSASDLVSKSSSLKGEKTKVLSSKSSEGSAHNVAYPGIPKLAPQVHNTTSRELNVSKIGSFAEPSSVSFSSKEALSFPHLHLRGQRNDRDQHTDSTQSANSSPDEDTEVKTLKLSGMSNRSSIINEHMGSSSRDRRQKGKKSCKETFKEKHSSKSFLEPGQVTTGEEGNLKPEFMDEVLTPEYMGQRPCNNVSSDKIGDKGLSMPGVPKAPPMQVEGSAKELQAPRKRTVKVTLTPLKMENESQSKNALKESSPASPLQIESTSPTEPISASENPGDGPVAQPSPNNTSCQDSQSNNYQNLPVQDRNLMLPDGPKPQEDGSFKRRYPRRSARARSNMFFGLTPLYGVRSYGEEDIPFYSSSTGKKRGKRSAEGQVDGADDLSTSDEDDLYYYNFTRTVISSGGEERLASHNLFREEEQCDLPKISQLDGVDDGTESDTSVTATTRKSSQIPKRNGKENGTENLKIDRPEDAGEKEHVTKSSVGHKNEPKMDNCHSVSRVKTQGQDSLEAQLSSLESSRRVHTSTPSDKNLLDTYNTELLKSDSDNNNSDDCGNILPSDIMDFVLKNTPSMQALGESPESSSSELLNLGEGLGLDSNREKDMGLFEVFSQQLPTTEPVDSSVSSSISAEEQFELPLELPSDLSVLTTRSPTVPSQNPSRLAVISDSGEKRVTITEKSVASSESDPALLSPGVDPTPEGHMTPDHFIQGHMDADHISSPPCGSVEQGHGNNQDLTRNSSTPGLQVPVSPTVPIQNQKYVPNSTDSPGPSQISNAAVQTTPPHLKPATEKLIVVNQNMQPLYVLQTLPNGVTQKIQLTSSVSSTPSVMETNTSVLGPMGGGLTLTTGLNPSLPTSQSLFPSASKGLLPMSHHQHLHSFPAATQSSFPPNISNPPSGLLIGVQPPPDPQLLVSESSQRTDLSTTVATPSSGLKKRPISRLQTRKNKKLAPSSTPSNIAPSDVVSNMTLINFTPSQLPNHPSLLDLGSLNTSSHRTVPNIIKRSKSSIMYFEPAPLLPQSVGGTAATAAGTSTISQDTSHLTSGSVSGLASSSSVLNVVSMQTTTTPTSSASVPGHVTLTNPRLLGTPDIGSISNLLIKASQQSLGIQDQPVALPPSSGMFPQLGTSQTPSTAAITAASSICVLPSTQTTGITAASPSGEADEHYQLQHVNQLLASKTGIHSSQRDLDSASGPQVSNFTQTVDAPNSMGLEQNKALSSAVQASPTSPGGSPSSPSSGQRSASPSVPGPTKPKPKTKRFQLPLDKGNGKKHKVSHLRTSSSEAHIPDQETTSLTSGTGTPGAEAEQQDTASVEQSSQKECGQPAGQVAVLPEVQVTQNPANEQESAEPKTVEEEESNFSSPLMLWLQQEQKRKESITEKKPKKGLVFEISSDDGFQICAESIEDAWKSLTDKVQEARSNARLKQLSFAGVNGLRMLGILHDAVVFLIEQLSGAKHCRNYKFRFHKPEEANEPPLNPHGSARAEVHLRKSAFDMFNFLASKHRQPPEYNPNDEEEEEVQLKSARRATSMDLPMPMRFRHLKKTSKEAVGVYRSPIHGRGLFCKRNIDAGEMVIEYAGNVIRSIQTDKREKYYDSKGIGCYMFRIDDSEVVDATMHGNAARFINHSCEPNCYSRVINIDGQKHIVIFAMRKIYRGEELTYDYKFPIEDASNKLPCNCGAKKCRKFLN
Chain of UniProt Q14693 (Q14693 whole entry, looked up): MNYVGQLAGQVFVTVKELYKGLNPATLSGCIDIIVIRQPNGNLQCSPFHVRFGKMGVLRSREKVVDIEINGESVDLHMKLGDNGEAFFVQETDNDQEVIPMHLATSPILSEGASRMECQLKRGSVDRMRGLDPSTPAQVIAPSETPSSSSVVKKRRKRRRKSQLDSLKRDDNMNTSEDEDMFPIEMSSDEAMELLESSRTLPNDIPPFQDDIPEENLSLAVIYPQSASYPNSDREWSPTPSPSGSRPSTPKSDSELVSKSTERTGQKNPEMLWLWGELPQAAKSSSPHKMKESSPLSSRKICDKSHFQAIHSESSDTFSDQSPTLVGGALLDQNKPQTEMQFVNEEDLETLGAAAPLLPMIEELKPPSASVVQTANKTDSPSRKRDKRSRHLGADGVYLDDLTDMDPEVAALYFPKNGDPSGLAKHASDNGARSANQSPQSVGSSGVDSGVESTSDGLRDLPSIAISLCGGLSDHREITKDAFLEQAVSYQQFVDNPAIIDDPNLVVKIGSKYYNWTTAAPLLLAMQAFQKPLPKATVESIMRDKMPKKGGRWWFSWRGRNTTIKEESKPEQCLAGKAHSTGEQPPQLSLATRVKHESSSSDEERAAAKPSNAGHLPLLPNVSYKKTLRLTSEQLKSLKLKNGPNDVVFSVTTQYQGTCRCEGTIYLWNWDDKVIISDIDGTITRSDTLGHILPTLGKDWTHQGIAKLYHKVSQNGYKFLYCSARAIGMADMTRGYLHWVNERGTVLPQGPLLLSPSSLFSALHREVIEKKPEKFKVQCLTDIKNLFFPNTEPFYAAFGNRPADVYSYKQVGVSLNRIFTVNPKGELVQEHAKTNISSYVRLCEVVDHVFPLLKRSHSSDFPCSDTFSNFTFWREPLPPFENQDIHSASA
Chain of UniProt O95297 (O95297 whole entry, looked up): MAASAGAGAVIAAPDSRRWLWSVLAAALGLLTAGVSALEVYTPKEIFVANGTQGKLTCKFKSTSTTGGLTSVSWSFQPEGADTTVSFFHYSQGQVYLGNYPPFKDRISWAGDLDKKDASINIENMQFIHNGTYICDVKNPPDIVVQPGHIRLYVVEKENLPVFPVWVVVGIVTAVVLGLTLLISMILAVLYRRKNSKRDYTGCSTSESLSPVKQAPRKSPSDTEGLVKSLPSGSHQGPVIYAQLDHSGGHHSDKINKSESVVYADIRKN

| Target | log2 fold change |
| --- | --- |
| MAD2L1BP isoform 3 (UniProt Q15013) | 0.12 |
| MORF4L1 isoform 2 (UniProt Q9UBU8) | -0.047 |
| MCUB (UniProt Q9NWR8) | 0.05 |
| LPIN1 isoform 7 (UniProt Q14693) | 0.013 |
| MECR (UniProt Q9BV79) | 0.02 |
| MPZL1 (UniProt O95297) | -0.087 |
| MAPK1 (UniProt P28482) | -0.013 |
| MARCHF6 (UniProt O60337) | 0.003 |
| KMT2A isoform 3 (UniProt Q03164) | 0.026 |
| MAP3K4 (UniProt Q9Y6R4) | 0.073 |
| MRPL19 (UniProt P49406) | 0.011 |
| MFF isoform 2 (UniProt Q9GZY8) | -0.035 |
| METTL21A (UniProt Q8WXB1) | -0.081 |
| KLHL12 isoform 2 (UniProt Q53G59) | 0.003 |
| MRPL35 (UniProt Q9NZE8) | -0.023 |
| LETM1 (UniProt O95202) | -0.01 |
| MAP7D3 (UniProt Q8IWC1) | 0.065 |
| KIF4A (UniProt O95239) | 0 |
| MLH1 (UniProt P40692) | 0.013 |

| Target | log2 fold change |
| --- | --- |
| LEPROT (UniProt O15243) | 0 |
| MAP2K2 (UniProt P36507) | -0.058 |
| MINDY1 isoform 3 (UniProt Q8N5J2) | 0.051 |
| LIMS1 isoform 3 (UniProt P48059) | -0.068 |
| LAMP1 (UniProt P11279) | -0.044 |
| KLC4 isoform 3 (UniProt Q9NSK0) | 0.034 |
| MAP2K7 isoform 4 (UniProt O14733) | 0.052 |
| LIG4 (UniProt P49917) | -0.037 |
| KRIT1 (UniProt O00522) | 0.016 |
| MAPKAPK3 (UniProt Q16644) | -0.025 |
| MAPK3 (UniProt P27361) | -0.023 |
| KLHL36 (UniProt Q8N4N3) | -0.129 |
| MCMBP isoform 2 (UniProt Q9BTE3) | -0.092 |
| MME (UniProt P08473) | 0.002 |
| MAP4 isoform 5 (UniProt P27816) | -0.061 |
| MAP4K5 (UniProt Q9Y4K4) | -0.04 |
| MAP2K5 (UniProt Q13163) | -0.017 |
| LLGL1 (UniProt Q15334) | 0.006 |

compound: Cc1ccc(NC(=O)c2ccc(CN3CC[C@H](N(C)C)C3)c(C(F)(F)F)c2)cc1Nc1nccc(-c2cncnc2)n1 [bafetinib]; assay: as above
Summary of the method: as §1

| Target | log2 fold change |
| --- | --- |
| MAD2L1BP isoform 3 (UniProt Q15013) | -0.041 |
| MORF4L1 isoform 2 (UniProt Q9UBU8) | -0.01 |
| MCUB (UniProt Q9NWR8) | -0.045 |
| LPIN1 isoform 7 (UniProt Q14693) | -0.04 |
| MECR (UniProt Q9BV79) | -0.005 |
| MPZL1 (UniProt O95297) | -0.027 |
| MAPK14 (UniProt Q16539) | 1.03 (active) |
| MAPK1 (UniProt P28482) | 0.004 |
| MARCHF6 (UniProt O60337) | -0.105 |
| KMT2A isoform 3 (UniProt Q03164) | -0.41 |
| MAP3K4 (UniProt Q9Y6R4) | -0.031 |
| MRPL19 (UniProt P49406) | -0.048 |
| MFF isoform 2 (UniProt Q9GZY8) | -0.031 |
| METTL21A (UniProt Q8WXB1) | -0.04 |
| KLHL12 isoform 2 (UniProt Q53G59) | -0.131 |
| MRPL35 (UniProt Q9NZE8) | -0.02 |
| LETM1 (UniProt O95202) | -0.049 |
| MAP7D3 (UniProt Q8IWC1) | -0.128 |
| KIF4A (UniProt O95239) | -0.066 |
| MLH1 (UniProt P40692) | -0.063 |

| Target | log2 fold change |
| --- | --- |
| LEPROT (UniProt O15243) | -0.067 |
| MAP2K2 (UniProt P36507) | -0.063 |
| MINDY1 isoform 3 (UniProt Q8N5J2) | -0.11 |
| LIMS1 isoform 3 (UniProt P48059) | -0.035 |
| LAMP1 (UniProt P11279) | -0.065 |
| KLC4 isoform 3 (UniProt Q9NSK0) | -0.018 |
| MAP2K7 isoform 4 (UniProt O14733) | -0.06 |
| LIG4 (UniProt P49917) | -0.167 |
| KRIT1 (UniProt O00522) | -0.041 |
| MAPKAPK3 (UniProt Q16644) | 0.026 |
| MAPK3 (UniProt P27361) | 0.021 |
| KLHL36 (UniProt Q8N4N3) | 0.022 |
| MCMBP isoform 2 (UniProt Q9BTE3) | 0.235 |
| MME (UniProt P08473) | 0.058 |
| MAP4 isoform 5 (UniProt P27816) | 0.081 |
| MAP4K5 (UniProt Q9Y4K4) | -0.046 |
| MAP2K5 (UniProt Q13163) | -0.436 |
| MAPK14 isoform 2 (UniProt Q16539) | 0.765 |
| LLGL1 (UniProt Q15334) | -0.104 |
